Measurements published in PubChem BioAssay (EPA / NIEHS).
Inconclusive results are not listed. The source made the active and inactive calls. How the source made its calls, unless noted: active means hit-call score of the fitted dose curve at least 0.9, where 1 is the maximum; inactive means score below 0.9.

Tests used:
[1] = ATG_NFI_CIS: Attagene CIS-FACTORIAL HepG2 Assay for human Nuclear Factor I (NFI) (AID 2282989); conditions: HepG2 cis-regulatory reporter, NFI response element transcription; actives raise or lower the signal
Procedure, shortened: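 HepG2, transient MRTU, 24 h exposure; RNA→cDNA→PCR→FAM label→HpaI→CE fluorescence. Bidirectional fit, DMSO = baseline.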

[2] = target: Myc proto-oncogene protein (Homo sapiens) (UniProt P01106); assay: ATG_Myc_CIS: Attagene CIS-FACTORIAL HepG2 Assay for human Myelocytomatosis (Myc) Proto-Oncogene Transcription Factor (AID 2282990); conditions: HepG2, Attagene cis-reporter transcription factor activity; actives raise or lower the signal
Procedure, shortened: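 Multiplexed cis-reporter transcription in HepG2 cells after 24 h chemical treatment. Reporter mRNA measured by RT-PCR and capillary electrophoresis fluorescence; activity fitted bidirectionally against DMSO control.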

[3] = ATG_NRF2_ARE_CIS: Attagene CIS-FACTORIAL HepG2 Assay for human Nuclear Factor Erythroid 2 Related Factor 2 (NFR2) response to Antioxidant Response Elements (ARE) (AID 2282992); conditions: HepG2 Attagene ARE/NRF2 reporter, transcription factor activity; actives raise or lower the signal
Procedure, shortened: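 Using transiently transfected HepG2 cells exposed for 24 h, reporter mRNA levels were determined by RT-PCR with fluorescent primer extension and capillary electrophoresis, analysed for gain or loss of signal against DMSO.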

[4] = target: human Peroxisome Proliferator-activated Receptor alpha (PPARa), PPARA (gene 5465) (UniProt Q07869); assay: ATG_PPARa_TRANS: Attagene TRANS-FACTORIAL HepG2 Assay for human Peroxisome Proliferator-activated Receptor alpha (PPARa) (AID 2283001; active means hit-call score of the fitted dose curve at least 0.9, where 1 is the maximum;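 on AC50: potency for gain of reporter signal over DMSO so agonist or activator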)
Procedure, shortened: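 Cells (HepG2) are transfected with multiple reporter transcription units, exposed to chemical for 24 h, then total RNA is reverse-transcribed and amplified. Labelled products are quantified by capillary electrophoresis; induction is referenced to DMSO.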

[5] = target: human Peroxisome Proliferator-activated Receptor delta (PPARd), PPARD (gene 5467) (UniProt Q03181); assay: ATG_PPARd_TRANS: Attagene TRANS-FACTORIAL HepG2 Assay for human Peroxisome Proliferator-activated Receptor delta (PPARd) (AID 2283002; active means hit-call score of the fitted dose curve at least 0.9, where 1 is the maximum)
Procedure, shortened: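 Multiplexed trans-activation format: HepG2 liver cells expressing exogenous NR-Gal4 chimeras and GAL4-UAS reporters were exposed for 24 h. Reporter mRNA was detected by RT-PCR with capillary electrophoresis fluorescence; activity fitted as gain of signal relative to DMSO.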

[6] = target: Peroxisome proliferator-activated receptor gamma (Homo sapiens) (UniProt P37231); assay: ATG_PPARg_TRANS: Attagene TRANS-FACTORIAL HepG2 Assay for human Peroxisome Proliferator-activated Receptor-gamma (PPARg) (AID 2283007; active means hit-call score of the fitted dose curve at least 0.9, where 1 is the maximum)
Procedure, shortened: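 Chimeric NR-Gal4 transactivation is measured in transiently transfected HepG2 cells by reporter mRNA induction at 24 h. Detection uses RT-PCR with fluorescent labelling and capillary electrophoresis; DMSO defines baseline.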

[7] = target: Nuclear receptor subfamily 1 group I member 2 (Homo sapiens) (UniProt O75469); assay: ATG_PXR_TRANS: Attagene TRANS-FACTORIAL HepG2 Assay for human Pregnane X Receptor (PXR) (AID 2283008; active means hit-call score of the fitted dose curve at least 0.9, where 1 is the maximum)
Procedure, shortened: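 Multiplexed TRANS reporter panel in HepG2; this component tracks PXR-Gal4-driven reporter mRNA after 24 h dosing, measured by RT-PCR with capillary electrophoresis fluorescence, fitted against DMSO.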

[8] = ATG_Oct_MLP_CIS: Attagene CIS-FACTORIAL HepG2 Assay for human Octamer-Binding Transcription Factor (Oct) (AID 2282993); conditions: HepG2 Attagene cis-factorial Oct reporter, mRNA; actives raise or lower the signal
Procedure, shortened: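 Multiplexed cis-reporter assay in human liver HepG2 cells, 24 h incubation. Reporter RNA amplified and labelled, then resolved by capillary electrophoresis; DMSO serves as negative control and baseline.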

[9] = target: Cellular tumor antigen p53 (Homo sapiens) (UniProt P04637); assay: ATG_p53_CIS: Attagene CIS-FACTORIAL HepG2 Assay for human p53 Transcription Factor (AID 2282994); conditions: HepG2 p53 cis-element reporter, Attagene mRNA; actives raise or lower the signal
Procedure, shortened: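 In HepG2 cells, reporter transcription units under cis-regulatory promoters were transiently introduced. Following 24 h treatment, RNA was processed to labelled, digested cDNA fragments read by capillary electrophoresis; fitting was bidirectional versus DMSO.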

[10] = target: human RAR-related Orphan Receptor beta (RORb), RORB (gene 6096) (UniProt Q92753); assay: ATG_RORb_TRANS: Attagene TRANS-FACTORIAL HepG2 Assay for human RAR-related Orphan Receptor beta (RORb) (AID 2283010; active means hit-call score of the fitted dose curve at least 0.9, where 1 is the maximum)
Procedure, shortened: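 Read-out is reporter mRNA induction, quantified by RT-PCR with fluorescent capillary electrophoresis, 24 h post-dose in transiently transfected HepG2 expressing exogenous NR-Gal4 chimera. Activity fitted upward versus DMSO.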

[11] = target: human Retinoic Acid Receptor beta (RARb), RARB (gene 5915) (UniProt P10826); assay: ATG_RARb_TRANS: Attagene TRANS-FACTORIAL HepG2 Assay for human Retinoic Acid Receptor beta (AID 2283004; active means hit-call score of the fitted dose curve at least 0.9, where 1 is the maximum)
Procedure, shortened: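 Readout is reporter mRNA induction: RNA reverse-transcribed, PCR-amplified, FAM-labelled, HpaI-cut and resolved by capillary electrophoresis. Transiently transfected HepG2 cells carrying exogenous NR–Gal4 chimeras were dosed for 24 h; activity fitted upward relative to DMSO.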

[12] = target: Retinoic acid receptor alpha (Homo sapiens) (UniProt P10276); assay: ATG_RARa_TRANS: Attagene TRANS-FACTORIAL HepG2 Assay for human Retinoic Acid Receptor alpha (RARa) (AID 2283005; active means hit-call score of the fitted dose curve at least 0.9, where 1 is the maximum;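 on AC50: potency for increased reporter signal meaning RARa activation over DMSO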)
Procedure, shortened: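 HepG2 cells transiently transfected with multiple reporter units expressing chimeric RARα-GAL4 fusion, with GAL4-UAS-driven reporters. After 24 h compound exposure, reporter mRNA induction quantified by RT-PCR and capillary electrophoresis with fluorescent labeling; gain-of-signal fitted relative to DMSO control.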

[13] = BSK_3C_TissueFactor: BioMAP Diversity Plus: 3C Assay for Tissue Factor Biomarker Activity (AID 2282997); conditions: BioMAP 3C HUVEC, tissue factor biomarker readout; actives raise or lower the signal
Procedure, shortened: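 HUVEC, 3C system, 24 h post-dose; Tissue Factor by ELISA; bidirectional fit vs DMSO baseline.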

[14] = BSK_3C_uPAR: BioMAP Diversity Plus: 3C Assay for Urokinase-type plasminogen activator receptor (uPAR) Biomarker Activity (AID 2282998); conditions: BioMAP 3C HUVEC, uPAR biomarker ELISA; actives raise or lower the signal
Procedure, shortened: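 Dose primary human umbilical vein endothelial cells, incubate 24 h, measure cell-surface uPAR by ELISA, then fit the signal in both directions against the DMSO negative control.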

[15] = BSK_3C_VCAM1: BioMAP Diversity Plus: 3C Assay for Vascular cell adhesion molecule 1 (VCAM1) Biomarker Activity (AID 2282999); conditions: BioMAP 3C HUVEC, VCAM1 ELISA, cytokine-stimulated; actives raise or lower the signal
Procedure, shortened: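 Vascular primary endothelium (human umbilical vein) was exposed to chemicals and assayed 24 h later. VCAM-1 levels came from ELISA, with DMSO serving as baseline for bidirectional fitting.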

[16] = BSK_4H_Eotaxin3: BioMAP Diversity Plus: 4H Assay for Eotaxin 3 Biomarker Activity (AID 2283000); conditions: primary human endothelial cells (HUVEC); actives raise or lower the signal
Procedure, shortened: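 Readout is Eotaxin-3 (CCL26) level by ELISA in primary human umbilical vein endothelial cells harvested 24 h after chemical exposure; activity fitted in both directions against DMSO control.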

[17] = read-out: Intercellular Adhesion Molecule 1 (ICAM1), ICAM1 (gene 3383); assay: BSK_3C_ICAM1: BioMAP Diversity Plus: 3C Assay for Intercellular Adhesion Molecule 1 (ICAM1) Biomarker Activity (AID 2283003); conditions: primary human endothelial cells (HUVEC); actives raise or lower the signal
Procedure, shortened: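 ELISA readout of ICAM1 in human umbilical vein endothelial cells in the 3C system, taken 24 h post-dose. Gain or loss of signal versus DMSO was fitted in both directions, with SRB total-protein staining run in parallel.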

[18] = BSK_3C_Proliferation: Cell Proliferation Assessment in the BioMAP Diversity Plus: 3C Assay (AID 2283006); conditions: primary human endothelial cells (HUVEC);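 further: potency may reflect either rise or fall in cell number versus DMSO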
Procedure, shortened: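 Proliferation as total protein: sulforhodamine B (0.1%) stain of TCA-fixed subconfluent human umbilical vein endothelial cells, absorbance 560 nm, 48 h after dosing. Activity fitted in both directions against DMSO baseline.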

[19] = target: human Retinoic Acid Receptor gamma (RARg), RARG (gene 5916) (UniProt P13631); assay: ATG_RARg_TRANS: Attagene TRANS-FACTORIAL HepG2 Assay for human Retinoic Acid Receptor gamma (RARg) (AID 2283009; active means hit-call score of the fitted dose curve at least 0.9, where 1 is the maximum;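 on AC50: AC50 is for reporter induction above DMSO meaning RARg activation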)
Procedure, shortened: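 Transactivation of exogenous RARg-Gal4 fusion measured as reporter transcript induction after 24 h in transfected HepG2 cells. RNA reverse-transcribed, amplified, fluorescently labeled and resolved by capillary electrophoresis; increase relative to DMSO.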

Measured: AC50

Cellular tumor antigen p53 (Homo sapiens), sequence (P04637 whole entry, looked up, the tested form may be a part): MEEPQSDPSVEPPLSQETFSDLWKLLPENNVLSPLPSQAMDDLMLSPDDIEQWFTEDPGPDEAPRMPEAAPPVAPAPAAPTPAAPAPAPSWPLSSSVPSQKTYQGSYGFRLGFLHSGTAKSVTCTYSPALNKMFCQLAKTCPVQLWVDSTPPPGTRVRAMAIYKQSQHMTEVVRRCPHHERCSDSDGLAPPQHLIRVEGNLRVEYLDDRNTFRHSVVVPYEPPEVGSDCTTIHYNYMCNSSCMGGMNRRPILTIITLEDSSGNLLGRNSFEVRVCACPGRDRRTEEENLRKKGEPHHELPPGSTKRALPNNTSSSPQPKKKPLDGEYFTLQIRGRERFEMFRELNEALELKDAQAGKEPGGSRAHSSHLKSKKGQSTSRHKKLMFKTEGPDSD
Nuclear receptor subfamily 1 group I member 2 (Homo sapiens), sequence (O75469 whole entry, looked up, the tested form may be a part): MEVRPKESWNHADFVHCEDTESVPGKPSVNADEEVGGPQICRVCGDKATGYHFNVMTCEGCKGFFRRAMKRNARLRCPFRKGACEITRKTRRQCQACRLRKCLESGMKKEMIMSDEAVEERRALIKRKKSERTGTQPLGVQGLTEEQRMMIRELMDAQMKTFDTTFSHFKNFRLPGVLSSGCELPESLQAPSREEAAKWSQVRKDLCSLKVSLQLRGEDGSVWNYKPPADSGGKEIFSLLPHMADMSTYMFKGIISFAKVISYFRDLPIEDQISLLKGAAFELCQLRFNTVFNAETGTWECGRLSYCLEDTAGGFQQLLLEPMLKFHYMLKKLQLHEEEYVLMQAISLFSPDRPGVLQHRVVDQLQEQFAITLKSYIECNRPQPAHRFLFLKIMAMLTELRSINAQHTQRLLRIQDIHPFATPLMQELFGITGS
human Peroxisome Proliferator-activated Receptor alpha (PPARa), PPARA (gene 5465), sequence (Q07869 whole entry, looked up): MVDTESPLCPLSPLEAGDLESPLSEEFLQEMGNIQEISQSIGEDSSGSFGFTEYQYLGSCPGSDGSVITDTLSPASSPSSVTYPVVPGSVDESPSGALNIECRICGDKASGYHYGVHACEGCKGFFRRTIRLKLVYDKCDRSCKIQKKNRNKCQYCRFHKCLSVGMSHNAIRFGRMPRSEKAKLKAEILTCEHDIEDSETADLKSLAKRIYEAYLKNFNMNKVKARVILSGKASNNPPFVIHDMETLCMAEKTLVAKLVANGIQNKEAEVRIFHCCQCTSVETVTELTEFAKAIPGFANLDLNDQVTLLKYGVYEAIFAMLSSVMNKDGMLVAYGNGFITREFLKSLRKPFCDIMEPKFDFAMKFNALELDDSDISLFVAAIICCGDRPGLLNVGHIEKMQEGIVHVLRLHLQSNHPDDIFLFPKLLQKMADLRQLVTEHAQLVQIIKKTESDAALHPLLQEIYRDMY
human Retinoic Acid Receptor beta (RARb), RARB (gene 5915), sequence (P10826 whole entry, looked up, the tested form may be a part): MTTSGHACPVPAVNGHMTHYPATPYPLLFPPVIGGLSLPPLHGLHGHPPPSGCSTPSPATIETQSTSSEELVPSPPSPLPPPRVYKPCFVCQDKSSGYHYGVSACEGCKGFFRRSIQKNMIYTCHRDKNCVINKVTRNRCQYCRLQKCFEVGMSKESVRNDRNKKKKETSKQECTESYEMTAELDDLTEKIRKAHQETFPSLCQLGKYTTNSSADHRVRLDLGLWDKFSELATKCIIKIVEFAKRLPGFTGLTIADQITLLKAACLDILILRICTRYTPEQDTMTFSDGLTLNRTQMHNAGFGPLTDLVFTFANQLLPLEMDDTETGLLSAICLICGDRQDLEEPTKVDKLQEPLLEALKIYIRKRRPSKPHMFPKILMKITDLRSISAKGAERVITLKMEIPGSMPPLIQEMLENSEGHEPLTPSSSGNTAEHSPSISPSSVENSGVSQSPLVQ
Myc proto-oncogene protein (Homo sapiens), sequence (P01106 whole entry, looked up): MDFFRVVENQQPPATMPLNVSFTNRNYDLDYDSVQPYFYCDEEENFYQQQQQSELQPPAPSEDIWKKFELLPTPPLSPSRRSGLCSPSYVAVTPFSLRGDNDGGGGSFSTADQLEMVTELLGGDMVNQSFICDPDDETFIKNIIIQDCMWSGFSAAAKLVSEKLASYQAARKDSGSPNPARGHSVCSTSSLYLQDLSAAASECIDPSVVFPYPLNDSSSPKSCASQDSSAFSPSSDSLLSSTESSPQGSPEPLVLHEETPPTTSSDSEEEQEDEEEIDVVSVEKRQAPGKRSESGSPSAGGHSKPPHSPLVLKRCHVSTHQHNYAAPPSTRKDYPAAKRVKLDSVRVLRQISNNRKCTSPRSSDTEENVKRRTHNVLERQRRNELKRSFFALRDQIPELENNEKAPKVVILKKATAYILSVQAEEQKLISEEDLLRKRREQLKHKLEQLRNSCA
human Retinoic Acid Receptor gamma (RARg), RARG (gene 5916), sequence (P13631 whole entry, looked up, the tested form may be a part): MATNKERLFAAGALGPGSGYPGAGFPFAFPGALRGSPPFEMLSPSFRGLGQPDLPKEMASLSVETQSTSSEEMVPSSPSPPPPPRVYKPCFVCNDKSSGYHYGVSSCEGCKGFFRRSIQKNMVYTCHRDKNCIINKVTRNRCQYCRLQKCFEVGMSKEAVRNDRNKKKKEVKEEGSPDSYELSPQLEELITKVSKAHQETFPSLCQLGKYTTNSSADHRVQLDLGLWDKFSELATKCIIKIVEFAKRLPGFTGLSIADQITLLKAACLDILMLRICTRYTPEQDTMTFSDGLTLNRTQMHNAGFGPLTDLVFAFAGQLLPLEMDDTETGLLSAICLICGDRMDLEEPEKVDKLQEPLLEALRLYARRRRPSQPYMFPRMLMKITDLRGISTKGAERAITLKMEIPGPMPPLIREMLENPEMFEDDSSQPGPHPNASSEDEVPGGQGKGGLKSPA
Peroxisome proliferator-activated receptor gamma (Homo sapiens), sequence (P37231 whole entry, looked up, the tested form may be a part): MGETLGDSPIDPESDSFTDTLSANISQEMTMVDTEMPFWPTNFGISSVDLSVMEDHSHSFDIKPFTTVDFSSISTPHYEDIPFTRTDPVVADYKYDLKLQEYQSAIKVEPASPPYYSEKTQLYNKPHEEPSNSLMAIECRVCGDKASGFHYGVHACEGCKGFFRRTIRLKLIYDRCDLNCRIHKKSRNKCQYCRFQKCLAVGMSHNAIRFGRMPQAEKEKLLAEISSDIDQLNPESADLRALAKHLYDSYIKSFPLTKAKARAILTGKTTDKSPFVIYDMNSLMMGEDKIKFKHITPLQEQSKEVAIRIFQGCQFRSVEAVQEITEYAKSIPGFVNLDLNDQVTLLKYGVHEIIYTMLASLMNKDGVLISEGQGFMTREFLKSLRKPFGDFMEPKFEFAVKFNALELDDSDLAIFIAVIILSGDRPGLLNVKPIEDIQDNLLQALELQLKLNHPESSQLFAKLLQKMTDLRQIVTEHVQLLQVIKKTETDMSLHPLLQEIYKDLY
Retinoic acid receptor alpha (Homo sapiens), sequence (P10276 whole entry, looked up, the tested form may be a part): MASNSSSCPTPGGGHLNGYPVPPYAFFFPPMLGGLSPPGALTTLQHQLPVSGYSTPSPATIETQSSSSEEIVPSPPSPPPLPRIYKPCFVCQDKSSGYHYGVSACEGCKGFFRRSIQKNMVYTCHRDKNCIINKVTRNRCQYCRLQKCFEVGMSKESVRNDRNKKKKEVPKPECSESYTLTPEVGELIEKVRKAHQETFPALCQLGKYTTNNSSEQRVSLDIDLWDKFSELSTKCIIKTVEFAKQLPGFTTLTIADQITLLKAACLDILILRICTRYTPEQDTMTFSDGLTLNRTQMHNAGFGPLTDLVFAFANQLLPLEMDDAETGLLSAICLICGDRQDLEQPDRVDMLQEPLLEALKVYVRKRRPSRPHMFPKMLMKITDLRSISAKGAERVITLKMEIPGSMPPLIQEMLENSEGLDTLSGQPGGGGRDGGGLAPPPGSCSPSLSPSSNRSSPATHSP
human Peroxisome Proliferator-activated Receptor delta (PPARd), PPARD (gene 5467), sequence (Q03181 whole entry, looked up, the tested form may be a part): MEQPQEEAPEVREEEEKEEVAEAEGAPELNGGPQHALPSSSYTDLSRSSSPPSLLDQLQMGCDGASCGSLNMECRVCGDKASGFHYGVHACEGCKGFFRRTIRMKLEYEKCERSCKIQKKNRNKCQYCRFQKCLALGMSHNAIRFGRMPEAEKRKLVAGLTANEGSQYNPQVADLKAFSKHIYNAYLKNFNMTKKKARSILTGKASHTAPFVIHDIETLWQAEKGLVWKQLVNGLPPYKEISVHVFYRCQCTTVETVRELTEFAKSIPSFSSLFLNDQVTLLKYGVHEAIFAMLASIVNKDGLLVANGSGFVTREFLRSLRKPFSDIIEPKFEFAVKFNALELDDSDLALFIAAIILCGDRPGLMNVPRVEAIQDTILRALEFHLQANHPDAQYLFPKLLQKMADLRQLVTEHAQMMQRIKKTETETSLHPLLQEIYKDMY
human RAR-related Orphan Receptor beta (RORb), RORB (gene 6096), sequence (Q92753 whole entry, looked up, the tested form may be a part): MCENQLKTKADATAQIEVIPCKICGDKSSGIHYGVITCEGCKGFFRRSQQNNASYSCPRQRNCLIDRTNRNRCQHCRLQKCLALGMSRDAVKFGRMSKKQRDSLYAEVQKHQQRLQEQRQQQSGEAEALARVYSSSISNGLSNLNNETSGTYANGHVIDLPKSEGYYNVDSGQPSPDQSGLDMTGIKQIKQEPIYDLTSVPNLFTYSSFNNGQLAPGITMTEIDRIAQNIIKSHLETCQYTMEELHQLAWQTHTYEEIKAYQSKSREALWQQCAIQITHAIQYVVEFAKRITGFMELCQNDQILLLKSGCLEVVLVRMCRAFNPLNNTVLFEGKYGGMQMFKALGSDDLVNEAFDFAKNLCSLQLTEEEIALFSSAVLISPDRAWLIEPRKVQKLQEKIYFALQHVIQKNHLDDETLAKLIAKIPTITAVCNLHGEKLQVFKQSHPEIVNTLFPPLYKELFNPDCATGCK

Cc1ccc(N)c([N+](=O)[O-])c1
inactive: [1] | [2] | [3] | [4] | [5] | [6] | [7]

CCCCCCOC(=O)C(C)CC (stereo not drawn)
inactive: [1] | [2] | [3] | [8] | [9] | [5] | [7] | [10]

CC1=NC(C)OC1C (stereo not drawn)
active: [9] 167 µM | [7] 19.8 µM
inactive: [1] | [2] | [8] | [4] | [11] | [12] | [6]

CCCCCCCCCCCCCCCC[N+](C)(C)CC
active: [2] 8.97 µM | [9] 11.8 µM | [13] 12.1 µM | [14] 0.65 µM | [15] 3.17 µM | [16] 2.24 µM | [4] 13.3 µM | [17] 3.44 µM | [12] 17.8 µM | [18] 0.636 µM | [6] 15.6 µM | [19] 19.6 µM
inactive: [1] | [8] | [5] | [11] | [7]

CC(C)CC(O)Cc1ccccc1 (stereo not drawn)
inactive: [1] | [2] | [8] | [9] | [12] | [6] | [7] | [19]
active: [3] 41.9 µM

C=C(C)C(=O)OCCO
inactive: [1] | [2] | [3] | [8] | [4] | [6] | [7] | [19] | [10]

CC(C)c1ccc2c(C(C)C)cc(C(C)C)c(S(=O)(=O)O)c2c1
active: [3] 25.9 µM | [6] 25.1 µM | [7] 1.23 µM
inactive: [1] | [2] | [8] | [4] | [5] | [11]
